INHIBITION data for 31 molecules are collected here from ChEMBL document CHEMBL4513216, “Probing the Open Global Health Chemical Diversity Library for Multistage-Active Starting Points for Next-Generation Antimalarials” (ACS Infect Dis, 2020).

The whole screen tested about 69,000 compounds, of which about 8,600 (12%) showed an effect of 50% or more. The full list was thinned out, with strong results kept by preference.

The subject of this experiment is Plasmodium berghei. The experiment is described as follows: Screen against P. berghei liver stage (PbLuc), transformed with Luciferase, at 10uM. Format: functional, HepG2. The settings on record: tested at 10 uM.
Turning to `Cc1nn(C)c2nc(N(Cc3nccs3)C3CC3)sc12`, the INHIBITION is 33.2%.
Next, `CC(c1nc(C2CC2)no1)N1CCc2c(ncn2C2CC2)C1` (stereo unspecified): 17%; `Cn1cc(CN2CCO[C@@H]3CN(C4CCCC4)C[C@@H]3C2)cn1`: 41.2%.
The result for `NC(=O)c1cc(C2CCCN(C(=O)CCc3cccs3)C2)n[nH]1` (stereo unspecified) reads 17.5%; that for `COc1cccc(C(=O)N2C[C@@H](CN(C)CCO)[C@@H](CO)C2)c1C`, 20.6%; that for `CC(C)NC(=O)N1CCCC2(CCN(c3ccccc3)C2=O)C1` (stereo unspecified), -20.8%.
Next, `O=C(c1cc2c(Cl)cccc2[nH]1)N1CCN(CCc2ccccn2)CC1`: 56.3%; `Cc1cc2cc(CNC3CCN(CC(=O)N(C)C)CC3)oc2cc1C`: 53.9%.
For `CCOc1ccnc(N2CCN(C(=O)c3ccc(C#N)cc3)CC2)n1`, the INHIBITION was 36.1%.
Take `CC1CN(C)CCN1C(=O)c1cnc2onc(CC(C)(C)C)c2c1` (stereo unspecified): the INHIBITION was 53.9%.
The result for `O=C([C@H]1C[C@H]2[C@H](CCN2Cc2cccs2)O1)N1CCOCC1` reads 24.8%.
`CC(C)C[C@H](NC(=O)NC1CCS(=O)(=O)C1)C(=O)NCc1cccnc1` (stereo partly specified): the INHIBITION is 44.9%.
The result for `COCCOc1cccc(CNCc2ccc(-n3cncn3)nc2)c1` reads -9.8%.
Next, `O=C(Nc1nnn[nH]1)c1cc(-c2ccc(Br)s2)n[nH]1`: 11.3%; `Cc1cnc(-c2nc(C3CCN(Cc4ccccc4Cl)CC3)no2)cn1`: 32.35%; `Cc1noc(C)c1CN1CCc2ncnc(-c3cnn(C)c3)c2CC1`: 43%.
As to `CN1CCC(c2nc3ccc(-c4cccc(F)c4)cn3n2)CC1`, the INHIBITION was 33.5%.
Next, `Cc1cccc(CN2CCCC3(CCN(CC4CCCO4)CC3)C2)n1` (stereo unspecified): 53%.
The result for `O=C(COc1cccc2c1CCC2=O)NCCOc1ccccc1` reads 41.8%; that for `Cc1cc(CN2CCN(CC(O)c3ccc(Cl)cc3)CC2)no1` (stereo unspecified), 9.14%; that for `c1cc(CN2CCc3ncc(CN4CCOCC4)n3CC2)cs1`, -36%.
The result for `CN1CC[C@]2(CN(S(C)(=O)=O)C[C@H]2c2ccccc2)C1=O` reads 48.4%; that for `CC(=O)N1CCCN(C(=O)NCc2ccc(Cl)s2)CC1`, 25.6%; that for `CC(C)=CCC1(CO)CCCN(S(C)(=O)=O)C1` (stereo unspecified), 28.7%.
Regarding `CCn1cnnc1C1CCN(C(=O)c2ccccc2F)CC1`, the INHIBITION is listed as 21%.
Regarding `Cc1noc2nc(C3CCN(CC4CCCCC4)CC3)cc(C(F)F)c12`, the INHIBITION came to 59%.
The result for `CN(Cc1cnc(N)nc1)C(=O)c1coc(COc2ccccc2)n1` reads 27.6%.
The result for `Cc1ccc(NC2CCN(C(=O)CCOCC(F)(F)F)CC2)nn1` reads 33.3%.
Next, `Cc1cc(-n2c(C)cn(CN(C)Cc3ccccc3)c2=O)no1`: -5.64%.
On to `CC(C)C(=O)NCCNC(=O)C12CCC(=O)N1c1cc(Cl)ccc1S2` (stereo unspecified), for which the INHIBITION is listed as 57.6%.
The result for `Cc1cccc(C(=O)N2CC[C@H]3C[C@@H](C)O[C@@H]3C2)n1` reads 7.31%.
